Screening results from PubChem.
Only a selection was taken, and hits are over-represented in it overall.
CHX counter: counter-screen hit for Shiga toxin inhibitors, cycloheximide; cell reporter, cycloheximide protein synthesis inhibition counterscreen; max response, %; hit rate 12% among 300,000; AID 2314; in the data active = max response mostly above about 13%, no sharp cut-off; inactive = mostly below about 14%; note: read at 38.3 µM for the half of the compounds with a filed dose; 0% is about no effect
LmPK inhibitor: blocks Leishmania mexicana pyruvate kinase activity; hit rate 0.37% among 290,000; AID 1721; purified LmPK, Kinase-Glo ATP luminescence, 1 h; Q27686; Potency, µM (top dose mostly 57.5 µM), without a hit: top-dose activity change, negative = inhibition, hits mostly inhibitors; note: potency is the fitted concentration of half-maximal effect; % is set by controls: 0 for no effect and ±100 for the full control effect
Target sequence (Q27686 whole entry, looked up): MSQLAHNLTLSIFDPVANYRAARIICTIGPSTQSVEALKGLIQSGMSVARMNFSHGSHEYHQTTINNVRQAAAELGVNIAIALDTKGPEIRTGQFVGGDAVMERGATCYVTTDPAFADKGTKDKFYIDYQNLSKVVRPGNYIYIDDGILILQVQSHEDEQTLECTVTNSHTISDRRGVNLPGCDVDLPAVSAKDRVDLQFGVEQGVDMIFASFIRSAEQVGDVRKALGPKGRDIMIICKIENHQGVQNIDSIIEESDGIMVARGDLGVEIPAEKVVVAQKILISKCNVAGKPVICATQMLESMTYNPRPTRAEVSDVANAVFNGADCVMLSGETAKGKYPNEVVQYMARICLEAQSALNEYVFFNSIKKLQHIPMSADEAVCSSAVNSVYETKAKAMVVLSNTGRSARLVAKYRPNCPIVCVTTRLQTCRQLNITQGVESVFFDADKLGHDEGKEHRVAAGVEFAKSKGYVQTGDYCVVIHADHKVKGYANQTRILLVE
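Purified LmPK (0.1 nM) with 0.5 mM PEP and 0.1 mM ADP in imidazole buffer pH 7.2 with MgCl2/KCl, 1 h at room temperature. ATP formed was read by luciferase luminescence and normalized to no-enzyme and uninhibited controls.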
Shiga inhibitor: Shiga toxin inhibition; inhibition, % at 38.7 µM; hit rate 9.2% among 290,000; Vero cells, Shiga toxin protein synthesis inhibition reporter; in the data active = inhibition mostly above about 28%, no sharp cut-off; inactive = mostly below about 43%; note: 0% is about no effect
TbPYK inhibitor: inhibitors of Trypanosoma brucei pyruvate kinase; Q57TT1; TbPYK enzyme, Kinase-Glo Plus ATP luminescence, 45 min; Potency, µM (titrated, usually from 76.8 µM), for inactives: at the top dose activity, negative = inhibition, most hits filed as inhibitors; hit rate 0.12% among 410,000; AID 624173; note: potency is the fitted concentration of half-maximal effect; % is set by controls: 0 for no effect and ±100 for the full control effect; nearly all actives have a fitted effect of over 50% in size
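Enzyme and substrate buffer are dispensed first and compound is pin-transferred. ADP at 130 uM final then starts the reaction, which runs 45 min at room temperature. Detection reagent is added for 10 min before luminescence is imaged.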
Giardia FBPA inh: inhibitors of Giardia lamblia fructose-1,6-bisphosphate aldolase | A8B2U2 | purified Giardia FBPA | Potency, µM (series often up to 59.6 µM), inactives show at the highest dose activity, negative = inhibition, hits mostly inhibitors | hit rate 0.71% among 290,000; note: potency is the fitted concentration of half-maximal effect; % is set by controls: 0 for no effect and ±100 for the full control effect; nearly all actives have a fitted effect of over 55% in size
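40 nM FBPA preincubated 10 min at RT with compound (up to 57.5 uM final), then substrate plus GAPDH/TPI/NAD/arsenate coupling and diaphorase/resazurin added. Fluorescence read after 20 min at RT, 525/598 nm.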
RE007 growth inh: less growth of the S. pombe RE007 Vpr strain. S. pombe RE007 Vpr strain, BacTiter-Glo ATP luminescence, 24 h. Potency, µM (series often up to 92.2 µM), for the others: at the top dose activity change, negative = less growth, actives largely listed as inhibitors. hit rate 0.21% among 360,000; active = well fitted falling curve with a large enough effect; inconclusive = small, poorly fitted or top-dose-only effect; inactive = no such curve, though single readings can be large or run the other way; note: potency is the fitted concentration of half-maximal effect; % is set by controls: 0 for no effect and ±100 for the full control effect; nearly all actives have a fitted effect of over 50% in size
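Fission yeast strain RE007, carrying one chromosomally integrated HIV-1 vpr copy, was seeded at OD 0.01 in PMG+AL medium with 23 nL pinned compound. After 24 h at 30 °C and 99% humidity, viability was read by BacTiter-Glo luminescence.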
Active calls of the source: *; ? = inconclusive; . = no result given; + = active, no number; [ ] = another dose, or the depositor's remark. Unless noted, calls come from the whole dose curve; as a rule, active = well fitted curve in the direction sought with a large enough effect; inconclusive = small, poorly fitted or top-dose-only effect, or another doubt; inactive = no such curve, though single readings can be large; an effect the other way counts as inactive or inconclusive.

SMILES	CHX counter	LmPK inhibitor	Shiga inhibitor	TbPYK inhibitor	Giardia FBPA inh	RE007 growth inh
Cn1cc(Br)c(C(=O)NNC(=O)c2ccc(Cl)cc2)n1	39.2*	-7.4%	34.8	-0.7%	5.1%	-2.3%
Cc1cc(-c2nnc(SCc3ccccn3)o2)no1	11.9	0.0%	19.3	-8.6%	5.9%	-12.6%
CCCNc1ccc(-c2nc(-c3ccccn3)no2)cc1[N+](=O)[O-]	.	.	.	-3.3%	.	.
O=C(c1ccc2ccccc2n1)N1CCN(c2ccccc2O)CC1	52.3*	-2.5%	88.4*	-4.5%	-22.0%	-3.8%
CCOc1cc(/C=N/NC(=O)c2ccccc2OCc2ccc(F)cc2)ccc1O	.	.	.	1.9%	.	4.2%
Cc1ccn(CCC(=O)Nc2ccc(-c3ccno3)cc2)n1	21.1	-3.3%	13.7	-0.7%	3.2%	-8.5%
CCCCNc1sc(S(=O)(=O)CC)nc1S(=O)(=O)c1ccc(C)cc1	.	.	.	2.5%	.	.
CCCCC[C@H](O)/C=C/C=C\C/C=C\C/C=C\CCCC(=O)O	.	.	.	.	1.7%	.
CCCn1c(C)nc2c(NC(C)CN(C)C)nc(C)nc21 (centres undefined)	.	.	.	.	0.7%	.
O=C(c1ccco1)N1CCC2(CC1)CN(c1ccccn1)C2	.	.	.	2.3%	-1.7%	.
O=c1oc(Nc2cccc(Cl)c2)nc2ccccc12	36.1*	2.7%	47.5*	-0.7%	0.6%	-3.9%
Cc1cccc(N2C(=O)CSC23C(=O)N(CC(=O)NCCc2ccccc2)c2ccccc23)c1 (centres undefined)	.	.	.	1.2%	.	.
NC(=O)c1ccc(NC(=O)c2ccc3c(c2)OCO3)cc1	36.6*	-18.7%	111.5	6.2%	1.0%	0.8%
N/C(=N\OC(=O)c1ccccc1Cl)c1cccc([N+](=O)[O-])c1	37.2*	-8.1%	52.2*	-14.6%	-7.0%	5.6%
CC(=O)Nc1ccc(NC(=O)/C=C/c2ccc(Cl)cc2)cc1	29.9*	4.4%	25.6*	-0.7%	-0.4%	2.7%
COc1cc(OC)cc(-c2nc(-c3ccccc3OC)no2)c1	4.5	-0.3%	31.2	-12.7%	3.5%	13.6%
COc1ccc(C)cc1Nc1nc(N)c2ccccc2n1	28.2*	-0.4%	55.5*	-3.9%	?	-18.4%
N#C/C(=C/c1ccccc1[N+](=O)[O-])c1nc(C2CC2)cs1	24.8*	2.0%	42.6	-3.5%	-4.3%	-2.2%
O=C1/C(=C/c2cccs2)SC(=S)N1CCC(=O)N1CCCCC1CCO (centres undefined)	38.5*	4.2%	120.6*	5.8%	.	-11.0%
O=C(c1ccccc1-c1nc(-c2ccc(Cl)cc2)no1)N1CCCC1	45.1*	8.2%	74.5*	7.3%	1.8%	-5.6%
COc1ccc(Cl)cc1NC(=O)c1nn(-c2ccc(C)cc2)c(=O)n(C)c1=O	.	.	.	-5.8%	.	.
CC(C)COc1ccc(C(=O)N/N=C/c2ccoc2)cc1	26.8*	-0.9%	82.5*	-1.7%	-4.8%	28.2%
CCOC(=O)CCN1C(=O)[C@H]2[C@H]3[C@H](O)[C@H](O)C/C(=N/OCC(C)C)[C@H]3CC[C@@H]2C1=O	.	.	.	.	0.1%[12.9 µM]	.
O=C(CCSCc1ccccc1F)NCCc1ccccc1	16.6*	-0.7%	21.4	-3.1%	3.4%	-8.9%
COc1cc(C)cc2oc(=O)c(CC(=O)NCCc3ccc(Cl)cc3)c(C)c12	.	.	.	3.5%	.	.
SMILES	CHX counter	LmPK inhibitor	Shiga inhibitor	TbPYK inhibitor	Giardia FBPA inh	RE007 growth inh
O=C(Nc1ccc(OC(F)(F)F)cc1)c1cnccn1	55.0*	-6.8%	101.2*	1.1%	3.2%	2.3%
Cc1csc(NC(=O)c2nc3nc(C)cc(C)n3n2)n1	48.4*	-1.6%	48.9	-5.4%	-27.6%	10.5%
O=[N+]([O-])c1cccc(/C=C/c2ccncc2)c1	21.6*	-1.0%	36.6	-0.7%	-5.8%	-10.0%
CCOC(=O)C(C)Nc1ncnc2onc(C)c12 (centres undefined)	.	.	.	-5.0%	.	.
CC(C)=NNc1nc(-c2ccccc2)cs1	22.2*	2.4%	65.9	-5.3%	-4.5%	106.7%
Cc1cc(C)n2nc(C(=O)Nc3nccs3)nc2n1	23.2*	-12.7%	84.3*	-1.4%	8.7%	4.2%
Cc1nn(C)cc1CNC(=O)C1(C)CC1(Cl)Cl (centres undefined)	-2.4	2.7%	8.8	-7.3%	2.8%	-7.1%
Cc1ocnc1C(=O)Nc1ccc(Cl)cc1	43.5*	-26.4%	122.1*	-11.4%	-19.6%	-28.7%
COc1ccc(-c2noc(COc3ccccc3OC)n2)cc1OC	12.5*	3.5%	50.1*	9.0%	-2.8%	-4.2%
CC(C)=N/N=C1\NC(=O)C(C)S1 (centres undefined)	29.5*	-1.2%	26.6	0.4%	?	1.8%
OCC(O)CS (centres undefined)	.	.	.	9.6%	.	.
C=C(C)COc1ccc2c(C)c(CC(=O)OC)c(=O)oc2c1C	47.1*	2.7%	+	7.5%	-5.6%	-14.1%
Nc1c(C(=O)Nc2ccccc2F)sc2nc(-c3cccnc3)ccc12	3.5	0.0%	26.7	-18.1%	3.9%	2.0%
O=C(Cc1c(Cl)cccc1Cl)NC1=NCCS1	4.6	1.3%	-4.3	.	-13.1%	.
O=c1oc(-c2ccccc2NS(=O)(=O)c2ccc(F)cc2)nc2ccccc12	-2.6	-0.6%	-6.3	-0.7%	7.0%	9.4%
COC(=O)c1ccc(C(=O)OC)c(NC(=O)Nc2ccc3c(c2)OCO3)c1	24.6*	-13.0%	61.7*	5.5%	-0.3%	6.5%
O=[N+]([O-])c1ccccc1C=NNC(=S)NN=Cc1ccccc1[N+](=O)[O-]	.	.	.	-2.9%	.	-9.9%
COc1ccc(-c2nc3cc(NC(=O)Cc4ccc(Cl)cc4)ccc3o2)cc1OC	.	.	.	0.9%	.	.
O=C(CSc1ncnc2c1oc1ccccc12)c1cccs1	23.2*	1.8%	41.9*	-4.9%	0.1%	-1.9%
COc1ccc(NC(=O)Cn2nc(-c3ccccc3)c3cnc4ccc(C)cc4c32)cc1	.	.	.	0.8%	.	.
O=C(CCc1ccc(O)c(O)c1)N/N=C/c1ccc2c(c1)OCO2	33.1*	?	25.5	-17.6%	.	9.3%
COc1cccc(-c2onc3ccc(C4(C)OCCO4)cc23)c1	25.8*	-3.4%	31.1	1.7%	1.5%	-10.6%
COc1ccc(C(c2sc3ncnn3c2O)N2CC(C)OC(C)C2)cc1OC (centres undefined)	16.8*	-2.3%	-2.5	4.4%	-16.9%	6.6%
Cn1c(/N=C/c2ccc3c(c2)OCO3)nc2ccccc21	-1.4	12.6µM*	-2.7	-15.4%	-23.7%	-6.3%
O=c1oc2ccccc2cc1-c1csc(NN=C2CCCCC2)n1	44.8*	-13.0%	80.8*	-4.9%	-15.6%	-13.5%
CCCc1ccc(OC(C)C(=O)Nc2sc3c(c2C(=O)OC)CCCCC3)cc1 (centres undefined)	.	.	.	3.6%	.	.
Cc1ccc(NC(=O)c2cc(C)nn2-c2ccccc2)cc1	-1.4	13.9%	-11.7	2.8%	4.3%	-6.6%
